In all, about 5,500 compounds went through this assay and about 2,000 (36%) were called active. Another 18% or so got no clear call; they are omitted. No stated cut-off is given here; in the data, active means normalized growth mostly below about 0.91 (no sharp cut-off); inconclusive means no clear call, values can overlap the other calls; inactive means mostly above about 0.92. This is one part of the list.
Test: chemical genetic growth profiling, strain panel (AID 1159580);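 further: tested at 20 µM; growth read once vehicle control cultures reached saturation at 30 °C; 1 = growth at the plate median or of vehicle wells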
Conditions: S. cerevisiae deletion strains, growth OD
[1] = locus YDL101C, strain DUN1, stronger effect = lower value
[2] = locus YHR030C, strain SLT2, stronger effect = lower value

Measured: normalized growth

O=C(Nc1cccnc1)c1cccc(Cl)c1Cl
inactive: locus YAL013W, strain DEP1, stronger effect = lower value 0.977 | locus YBR229C, strain ROT2, stronger effect = lower value 0.993 | [1] 0.98 | locus YDL134C, strain PPH21, stronger effect = lower value 0.988 | locus YDR150W, strain NUM1, stronger effect = lower value 0.957 | locus YEL061C, strain CIN8, stronger effect = lower value 0.971 | locus YGR078C, strain PAC10, stronger effect = lower value 0.983 | [2] 0.935 | locus YHR087W, strain rtc3, stronger effect = lower value 0.99 | locus YJL187C, strain SWE1, stronger effect = lower value 1.01 | locus YJR043C, strain POL32, stronger effect = lower value 0.993 | locus YJR075W, strain HOC1, stronger effect = lower value 0.991 | locus YKL190W, strain CNB1, stronger effect = lower value 0.989 | locus YLR039C, strain RIC1, stronger effect = lower value 1.02 | locus YLR058C, strain SHM2 (second series), stronger effect = lower value 1 | locus YLR085C, strain ARP6, stronger effect = lower value 0.955 | locus YLR262C, strain YPT6, stronger effect = lower value 1.01 | locus YML094W, strain GIM5, stronger effect = lower value 0.946 | locus YMR219W, strain ESC1, stronger effect = lower value 0.992 | locus YMR263W, strain SAP30, stronger effect = lower value 1.01 | locus YMR307W, strain GAS1, stronger effect = lower value 1.01 | locus YNL128W, strain TEP1, stronger effect = lower value 0.976 | locus YNL153C, strain GIM3, stronger effect = lower value 0.994 | locus YNL298W, strain CLA4 (second series), stronger effect = lower value 0.946 | locus YNL322C, strain KRE1, stronger effect = lower value 0.982 | locus YNR030W, strain Alg12, stronger effect = lower value 0.975 | locus YOL006C, strain TOP1, stronger effect = lower value 0.943 | locus YPL055C, strain LGE1, stronger effect = lower value 1.02 | locus YPL241C, strain CIN2, stronger effect = lower value 0.985 | locus YPR135W, strain CTF4, stronger effect = lower value 0.856

O=C(c1cc2c(s1)-c1ccccc1CC2)N1CCN(Cc2ccccc2)CC1
inactive: locus YAR019C, strain CDC15, stronger effect = lower value 1 | locus YBL105C, strain PKC1, stronger effect = lower value 1 | locus YBR135W, strain CKS1, stronger effect = lower value 0.996 | locus YBR136W, strain MEC1, stronger effect = lower value 0.999 | locus YBR160W, strain CDC28, stronger effect = lower value 0.998 | locus YDL017W, strain CDC7, stronger effect = lower value 1 | locus YDL028C, strain MPS1, stronger effect = lower value 0.999 | [1] 0.999 | locus YDL108W, strain KIN28, stronger effect = lower value 0.998 | locus YDL132W, strain cdc53, stronger effect = lower value 0.993 | locus YDL214C, strain PRR2, stronger effect = lower value 0.965 | locus YDR052C, strain DBF4, stronger effect = lower value 1 | locus YDR054C, strain cdc34, stronger effect = lower value 0.99 | locus YDR226W, strain ADK1, stronger effect = lower value 1 | locus YDR477W, strain SNF1, stronger effect = lower value 0.982 | locus YER123W, strain YCK3, stronger effect = lower value 0.929 | locus YER133W, strain GLC7, stronger effect = lower value 0.985 | locus YFL009W, strain cdc4, stronger effect = lower value 1.01 | locus YFL029C, strain CAK1, stronger effect = lower value 1 | locus YFR003C, strain YPI1, stronger effect = lower value 0.998 | locus YFR019W, strain FAB1, stronger effect = lower value 0.941 | locus YFR028C, strain CDC14, stronger effect = lower value 0.996 | locus YGR040W, strain KSS1, stronger effect = lower value 0.962 | locus YGR052W, strain FMP48, stronger effect = lower value 1.1 | locus YGR092W, strain DBF2, stronger effect = lower value 0.988 | [2] 1 | locus YHR079C, strain IRE1, stronger effect = lower value 0.971 | locus YHR082C, strain KSP1, stronger effect = lower value 1.04 | locus YHR205W, strain SCH9, stronger effect = lower value 0.94 | locus YIL147C, strain SLN1, stronger effect = lower value 1 | locus YJL095W, strain BCK1, stronger effect = lower value 0.974 | locus YJL128C, strain PBS2, stronger effect = lower value 0.974 | locus YJL157C, strain FAR1, stronger effect = lower value 0.976 | locus YJR016C, strain ILV3, stronger effect = lower value 0.988 | locus YJR066W, strain TOR1 (second series), stronger effect = lower value 0.958 | locus YJR066W, strain TOR1, stronger effect = lower value 1.07 | locus YKL048C, strain ELM1, stronger effect = lower value 0.984 | locus YKL067W, strain YNK1, stronger effect = lower value 0.955 | locus YKL101W, strain HSL1, stronger effect = lower value 0.984 | locus YKL193C, strain SDS22, stronger effect = lower value 1 | locus YKL203C, strain TOR2, stronger effect = lower value 1.01 | locus YLR113W, strain HOG1, stronger effect = lower value 0.96 | locus YLR133W, strain CKI1, stronger effect = lower value 0.971 | locus YLR403W, strain SFP1, stronger effect = lower value 0.966 | locus YML070W, strain DAK1, stronger effect = lower value 0.953 | locus YMR001C, strain CDC5, stronger effect = lower value 1 | locus YMR205C, strain PFK2 (second series), stronger effect = lower value 0.981 | locus YMR277W, strain FCP1, stronger effect = lower value 1.01 | locus YNL006W, strain LST8, stronger effect = lower value 1.02 | locus YNL020C, strain ARK1, stronger effect = lower value 0.982 | locus YNL161W, strain CBK1, stronger effect = lower value 1 | locus YNL183C, strain NPR1, stronger effect = lower value 0.984 | locus YNL207W, strain RIO2, stronger effect = lower value 1 | locus YNL222W, strain SSU72, stronger effect = lower value 1.01 | locus YNL307C, strain MCK1 (second series), stronger effect = lower value 0.963 | locus YOL078W, strain AVO1, stronger effect = lower value 1.01 | locus YOL136C, strain PFK27, stronger effect = lower value 0.964 | locus YOR061W, strain CKA2, stronger effect = lower value 1 | locus YOR119C, strain RIO1, stronger effect = lower value 1.1 | locus YOR231W, strain MKK1, stronger effect = lower value 0.981 | locus YOR329C, strain SCD5, stronger effect = lower value 1.01 | locus YPL031C, strain PHO85, stronger effect = lower value 0.981 | locus YPL153C, strain RAD53, stronger effect = lower value 0.975 | locus YPL204W, strain HRR25, stronger effect = lower value 0.951 | locus YPL209C, strain IPL1, stronger effect = lower value 1.01 | locus YPL256C, strain CLN2, stronger effect = lower value 0.958 | locus YPR025C, strain CCL1, stronger effect = lower value 1 | locus YPR106W, strain ISR1, stronger effect = lower value 0.996 | locus YPR111W, strain DBF20, stronger effect = lower value 0.977 | strain NNK1, stronger effect = lower value 0.998 | strain TSCII, stronger effect = lower value 1
